# Shown are actives, neighbours in structure and some others; about 3.6% of the full set was active somewhere.
# MazF activator – MazEF (E. coli) toxin RNase activation. P0AE70. FAM/BHQ RNA-DNA oligo cleavage fluorescence, 5 h. activation, % at 20 µM. hit rate 0.32% among 350,000; in the data active means activation above about 50%
# Target sequence (P0AE70 whole entry, looked up): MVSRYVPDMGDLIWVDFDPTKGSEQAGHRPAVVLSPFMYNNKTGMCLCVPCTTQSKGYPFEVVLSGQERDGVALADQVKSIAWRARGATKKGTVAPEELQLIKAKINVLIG
# BoNT-F LC inh – BoNT F light chain protease inhibition; AID 588497; inhibition, % at 10 µM; hit rate 0.22% among 360,000; Multiplex microsphere protease cleavage assay, flow cytometry; in the data active means inhibition above about 35%, passing the limit was not always enough; inconclusive means no clear call, values can overlap the other calls; further: plate controls were buffer without enzyme for full effect and enzyme alone for no effect
# Autofluor counter – compound fluorescence in toxin protease inhibitor counterscreen | compound autofluorescence counterscreen, microsphere flow cytometry; hits give high values | fluorescence intensity (test concentration not listed) | hit rate 3.1% among 360,000 | AID 624483; in the data active means fluorescence intensity above about 16000; inconclusive means no clear call, values can overlap the other calls
# BoNT A protease – BoNT A light chain protease inhibition; inhibition, % at 10 µM; hit rate 0.17% among 360,000; AID 588499; multiplex microsphere protease substrate cleavage, flow cytometry; further: plate controls were buffer without enzyme for full effect and enzyme alone for no effect
# Anthrax LF inh2 – inhibitors of Bacillus anthracis lethal factor protease; multiplex microsphere protease cleavage assay, LF; inhibition, % at 10 µM; hit rate 0.12% among 360,000; AID 588501; further: plate controls were buffer without enzyme for full effect and enzyme alone for no effect
# An asterisk follows results filed as active; ? = inconclusive; · = no result shown. Unless noted, no stated cut-off is given here; in the data, active means inhibition above about 30%; inconclusive means no clear call, values can overlap the other calls; inactive means below that.
SMILES,MazF activator,BoNT-F LC inh,Autofluor counter,BoNT A protease,Anthrax LF inh2
O=C(NC1CCCC1)C1c2ccccc2C(=O)N1CCCN1CCOCC1 (stereo not given),8.3,-10.8,4298,-1.2,-6.8
O=C(/C=C/c1ccccc1)Nc1cccc(C(=O)N2CCCC2)c1,2.2,5.0,3951,-0.7,-8.9
CC1CN(S(=O)(=O)c2cccc(C(=O)Nc3ccc(S(=O)(=O)NC4=NCCCCC4)cc3)c2)CC(C)O1 (stereo not given),3.4,11.7,?,6.9,-1.2
Cc1ccc(NC(=O)CSc2nc3c(c(=O)[nH]2)CCCC3)cc1C,8.8,-1.6,6586,-0.8,0.1
CCN(CC)S(=O)(=O)c1cccc(S(=O)(=O)c2cccc(S(=O)(=O)N(CC)CC)c2)c1,-0.5,0.2,22967*,?,-5.0
COn1c(SCC(N)=O)nc2ccccc2c1=O,-20.5,-2.4,3291,-0.1,-2.8
O=C(COC(=O)c1ccc2ccccc2n1)c1ccc(F)cc1,-3.6,0.6,4170,0.7,0.3
O=C(OCCNC(=O)c1ccc2ccccc2n1)c1ccc(F)cc1,1.4,-4.6,16884*,?,0.8
COn1c(SC(C)C)nc2ccccc2c1=O,3.6,7.0,4222,0.0,-6.3
CCCC(=O)Nc1c2c(nn1-c1ccc(OC)cc1)CS(=O)(=O)C2,3.7,1.2,19921*,0.1,-2.0
CC(C)[C@H](NC(=O)c1ccc(Cl)cc1)C(=O)Nc1cccc(S(=O)(=O)N2CCOCC2)c1,2.8,-2.5,3750,0.1,-6.6
Cc1cc(NC2CCCCC2)nc(-c2ccccc2O)n1,1.0,-7.2,3381,-0.1,0.8
Cc1cccc(Cn2ncc(Cl)c(Cl)c2=O)c1,-3.6,0.2,16414*,-0.2,1.1
CCCCN(C)C(=O)c1sc(=O)n(Cc2ccc(Cl)c(Cl)c2)c1C,·,-14.4,4194,-0.6,-5.0
C=CCn1c(O)c(C(CC)=Nc2ccc(N(CC)CC)cc2)c(=O)[nH]c1=O,3.3,0.8,21974*,0.7,-2.7
COc1ccc2[nH]c3c(=O)n(CCN4CCOCC4)cnc3c2c1,11.2,-6.4,3386,0.3,-1.7
Cc1ccc(C)c(NC(=O)CN(C)C(=O)c2cc(C3CC3)nn2-c2ccccc2)c1,2.3,12.3,3666,1.9,4.2
COc1ccc(NC(=O)C2CCN(c3cc(-c4ccccc4)nc4ncnn34)CC2)cc1OC,7.9,-1.0,20978*,?,0.6
CC(C)NC(=O)NC(=O)CSc1ncc(C(F)(F)F)cc1Cl,1.2,-3.1,22963*,-2.1,-0.2
CN(c1ccc(C(=O)NCc2ccc3c(c2)OCO3)cc1)S(C)(=O)=O,0.5,3.4,22044*,2.9,-0.1
Cc1nn(C)c(C)c1S(=O)(=O)N1CCC(C(=O)NC2CCCc3ccccc32)CC1 (stereo not given),-3.0,-5.3,6357,-0.6,6.2
COc1ccccc1N(C)S(=O)(=O)c1ccc(C(=O)NCc2ccccc2CN2CCCC2)cc1,12.2,0.5,3738,0.2,0.3
CCC(C)[C@H](NC(=O)NC1CCN(Cc2ccccc2)CC1)C(=O)OC (stereo not given in full),-6.2,2.7,22325*,1.8,1.6
Cc1c(C(C)CCCO)oc(=O)c2c1Oc1c(C)c(C(C)C[C@H](C)O)oc(=O)c1C2 (stereo not given in full),11.3,-1.9,2867,0.6,4.2
COc1cc(/C=C/C(=O)OCC(=O)NC(=O)C2COc3ccccc3O2)ccc1OC(F)F (stereo not given),-6.4,-0.7,3894,0.7,3.5
SMILES,MazF activator,BoNT-F LC inh,Autofluor counter,BoNT A protease,Anthrax LF inh2
C=CCN(c1ccccc1OC)S(=O)(=O)c1cccc(C(=O)NCC(c2ccc(OC)cc2)N2CCCC2)c1 (stereo not given),-30.5,-1.0,23106*,-3.5,-8.6
c1ccc2c(c1)nnn2-c1ncnc2sc3c(c12)CCCC3,-13.9,-3.4,23314*,-1.9,-0.4
Cc1cc(C)n2nc(SCC(=O)N3CCC4(CC3)OCCO4)nc2n1,-0.9,1.9,19682*,1.9,-7.5
Cc1ccnc(N2CCC(C(=O)Nc3ccc4c(c3)CCC4)CC2)n1,-3.1,-3.8,17140*,-0.6,-1.5
C[C@@H]1CCCCO[C@H](CN(C)S(=O)(=O)c2ccccc2)[C@@H](C)CN([C@H](C)CO)C(=O)c2cc(NC(=O)Cc3ccccc3)ccc2O1,-4.0,-6.8,2902,-0.3,-8.9
Cc1cccc(NC(=O)COc2ccc3oc4c(c3c2)CCCC4)n1,1.9,-0.9,23564*,-1.7,-3.8
COc1ccc(-n2nnc3c(=O)n(Cc4cc(C)ccc4C)cnc32)cc1,2.5,15.8,17509*,11.3,3.4
Cn1c(=O)c(=O)n(C)c2cc(S(=O)(=O)N3CCCCCC3)ccc21,1.8,-1.8,19386*,?,-4.3
O=C(c1ccc(Cl)s1)N1CCCC1,6.0,-5.4,24368*,-4.0,-0.7
c1ccc(Cc2nnc3sc(-c4ccccn4)nn23)cc1,7.4,5.7,21625*,?,0.2
CC(NC(=O)c1ccccc1F)c1nnc(SCC(=O)Nc2nccs2)n1C (stereo not given),9.0,6.8,5253,-0.3,1.6
O=C(NCc1ccccn1)C(=O)NCC1OCCCN1S(=O)(=O)c1cc(F)ccc1F (stereo not given),7.6,-3.8,4532,1.9,0.2
c1ccc2sc(NC3=NCN(C4CCCCC4)CN3)nc2c1,-0.6,2.0,9927,-0.7,-6.5

# Assay outcomes as filed in PubChem BioAssay.
